From PubChem BioAssay (NCATS)
Results filed as inconclusive are left out. Active and inactive are the calls of the source. Calls come from the whole dose curve; as a rule, active = well fitted curve in the direction sought with a large enough effect; inconclusive = small, poorly fitted or top-dose-only effect, or another doubt; inactive = no such curve, though single readings can be large; an effect the other way counts as inactive or inconclusive.

Experiments:
[1] = qHTS for compounds that reverse cellular toxicity of Amyloid beta (A-beta) peptide in yeast: LOPAC Validation Assay (AID 720559)
How it was run: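 Rescue of A-beta toxicity was scored as yeast growth by 600 nm absorbance after 48 hr at 30 C with compound. Normalization used DMSO (negative) and equimolar ferric chloride plus clioquinol (positive).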

[2] = qHTS for Activators of Parkin Expression: LOPAC Validation Assay (FLuc Reporter) (AID 720573)
How it was run: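 FLuc signal from Parkin-promoter coincidence reporter neuronal cells, normalized to DMSO and positive control (100%). Cells (1,500/well) pre-incubated 24 h, then exposed to LOPAC compounds in 7-point dose response for 24 h at 37 C, 5% CO2.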

[3] = biological target: Hexokinase-4 (Homo sapiens) + Glucokinase regulatory protein (Homo sapiens) (UniProt P35557+Q14397); test: qHTS assay for inhibitors of recombinant human GCK-GKRP interaction: Diaphorase-coupled assay (AID 743205)
How it was run: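 A kinetic fluorescence read (Ex 525/Em 590 nm, every minute for 30 minutes) tracked resorufin from a G6PDH-diaphorase coupled GCK reaction. It contained 10 nM GST-GCK, 10 nM FLAG-GKRP, 5 mM glucose, 0.4 mM ATP in Hepes pH 7.6. Normalized to with/without-enzyme DMSO controls.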

[4] = qHTS for Activators of Parkin Expression: LOPAC Validation Assay (NLuc Reporter) (AID 720572)
How it was run: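 NLuc signal, read 10 min after reagent and following a prior FLuc read, is normalized to DMSO (0) and positive controls (100%). Cells: neuronal Parkin-promoter coincidence reporter line; compounds tested 7-point, 24 h, 37 C, 5% CO2.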

Measured: Potency

Sequence of Hexokinase-4 (Homo sapiens) + Glucokinase regulatory protein (Homo sapiens) (P35557 whole entry, looked up): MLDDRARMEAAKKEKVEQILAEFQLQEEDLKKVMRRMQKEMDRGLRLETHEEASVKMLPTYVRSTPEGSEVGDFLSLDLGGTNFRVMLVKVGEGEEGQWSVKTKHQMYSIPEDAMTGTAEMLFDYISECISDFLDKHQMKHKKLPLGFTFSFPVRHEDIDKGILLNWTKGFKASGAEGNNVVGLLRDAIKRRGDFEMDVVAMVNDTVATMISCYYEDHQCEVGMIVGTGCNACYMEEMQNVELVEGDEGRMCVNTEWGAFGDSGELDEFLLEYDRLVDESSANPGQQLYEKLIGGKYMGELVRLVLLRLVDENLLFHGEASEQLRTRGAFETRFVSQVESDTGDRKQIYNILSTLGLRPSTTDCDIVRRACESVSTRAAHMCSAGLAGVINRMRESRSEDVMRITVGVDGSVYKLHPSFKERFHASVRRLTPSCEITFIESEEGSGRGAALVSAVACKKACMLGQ
Sequence of Hexokinase-4 (Homo sapiens) + Glucokinase regulatory protein (Homo sapiens) (Q14397 whole entry, looked up): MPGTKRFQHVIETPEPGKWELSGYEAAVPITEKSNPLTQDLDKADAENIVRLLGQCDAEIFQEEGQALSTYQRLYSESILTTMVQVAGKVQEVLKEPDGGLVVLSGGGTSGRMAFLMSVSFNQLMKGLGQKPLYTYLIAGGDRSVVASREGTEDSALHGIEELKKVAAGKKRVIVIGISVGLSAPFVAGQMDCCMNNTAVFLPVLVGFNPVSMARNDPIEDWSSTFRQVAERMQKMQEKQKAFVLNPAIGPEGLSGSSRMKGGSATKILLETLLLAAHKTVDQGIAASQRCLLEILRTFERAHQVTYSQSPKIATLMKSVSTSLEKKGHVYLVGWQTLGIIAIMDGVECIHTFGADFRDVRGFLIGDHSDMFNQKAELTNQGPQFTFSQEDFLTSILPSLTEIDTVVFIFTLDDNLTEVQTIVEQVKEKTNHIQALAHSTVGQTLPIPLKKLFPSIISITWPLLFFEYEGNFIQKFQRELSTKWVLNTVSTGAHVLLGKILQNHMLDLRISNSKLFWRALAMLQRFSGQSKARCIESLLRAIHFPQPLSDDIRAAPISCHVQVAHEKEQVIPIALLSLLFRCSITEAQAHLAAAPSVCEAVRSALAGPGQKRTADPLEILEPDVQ

O=c1onc2n1-c1cc(Br)ccc1OC2
inactive: [1] | [2] | [3]

CCCCCCCC/C=C\CCCCCCCC(=O)NCCc1ccc(O)c(O)c1
inactive: [2] | [3]

NC(=O)CNCCC(c1ccccc1)c1ccccc1
inactive: all assays above

CCCn1c(=O)c2[nH]c(-c3ccc(S(=O)(=O)O)cc3)nc2n(CCC)c1=O
inactive: all assays above

COc1ccc2c(c1)c(CC(=O)O)c(C)n2Cc1ccc(Cl)cc1
inactive: [1] | [2] | [3]

NC(N)=NC(N)=Nc1cccc(Cl)c1
inactive: all assays above

NC1C=CC=C(C(=O)O)C1 (stereo not given)
inactive: [1] | [2] | [3]

O=C(O)c1ccccc1Nc1cccc(OCc2ccc3ccccc3n2)c1
inactive: [1] | [2] | [3]

CC(C)NC[C@H](O)COc1cccc2ccccc12
inactive: [1] | [2] | [3]

CCCCCCC(=O)OC1CC(C)(C)NC(C)(C)C1
inactive: [1] | [2] | [3]

NC1(C(=O)O)CCCCC1
inactive: [1] | [2] | [3]
